# PubChem BioAssay (Tox21)
# Records with an inconclusive call do not appear. A call without a number means that no potency is given here. Calls of active or inactive are those of the source. Unless noted, calls follow the shape of the dose curve; as a rule, active = well fitted curve in the direction sought with a large enough effect in the repeat runs; inconclusive = weak or mixed curves; inactive = no such curve, though single readings can be large; an effect the other way counts as inactive or inconclusive.
# Key:
# [1] = molecular target: Aryl hydrocarbon receptor (Homo sapiens) (UniProt P35869); assay: qHTS assay to identify small molecule that activate the aryl hydrocarbon receptor (AhR) signaling pathway (AID 743085); also: nearly all actives have a fitted effect of over 15% in size; also: potency is read from the fitted curve at half-maximal effect;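 as to activation: HG2L7.5c1 human HepG2 liver cells with stably integrated DRE-driven firefly reporter; series mostly up to about 70 µM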
# In short: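 HepG2 cells stably carrying a 20-DRE firefly luciferase reporter (HG2L7.5c1) treated with compound for 24 hr at 37C. Luciferase read by ONE-Glo luminescence, with CellTiter-Fluor viability read first.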
# [2] = qHTS assay to identify small molecule that activate the aryl hydrocarbon receptor (AhR) signaling pathway - cell viability counter screen (AID 743086); also: nearly all actives have a fitted effect of over 45% in size; also: potency is read from the fitted curve at half-maximal effect
# In short: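 Cytotoxicity counter screen: CellTiter-Fluor signal (30 min, 37 C) in 4000 HepG2 cells/well carrying the DRE-luciferase reporter, following 24 h compound exposure at 37 C.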
# [3] = molecular target: Peroxisome proliferator-activated receptor gamma (Homo sapiens) (UniProt P37231); assay: qHTS assay to identify small molecule agonists of the peroxisome proliferator-activated receptor gamma (PPARg) signaling pathway (AID 743094; active = well fitted activation curve with a large enough effect in the signal ratio in the repeat runs, not every such curve was filed as active; the % refers to the signal ratio)
# In short: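 Compounds dissolved in DMSO were added to PPARg UAS-bla HEK293H cells for 17 h at 37C, and reporter expression was quantified by fluorescence intensity after 1 h with LiveBLAzer B/G FRET substrate.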
# [4] = qHTS assay to identify small molecule antagonists of the peroxisome proliferator-activated receptor gamma (PPARg) signaling pathway - cell viability counter screen (AID 743194); also: nearly all actives have a fitted effect of over 55% in size
# In short: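 Viability was measured as CellTiter-Glo luminescence in GeneBLAzer PPARg UAS-bla HEK293H cells. These cells had been exposed 17 h at 37 C to compounds together with rosiglitazone at 50 nM final, with the beta-lactamase readout taken in the same wells.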
# [5] = qHTS assay for small molecule agonists of the antioxidant response element (ARE) signaling pathway (AID 743202; active = well fitted activation curve with a large enough effect in the signal ratio in the repeat runs, not every such curve was filed as active; the % refers to the signal ratio)
# In short: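 Quantitative high-throughput format in HepG2 cells bearing an integrated ARE-beta-lactamase reporter. Compound exposure lasted 16 h at 37 C, and fluorescence was read 2 h after adding LiveBLAzer B/G substrate at room temperature.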
# [6] = qHTS assay for small molecule agonists of the antioxidant response element (ARE) signaling pathway - cell viability counter screen (AID 743203; calls by dose curve; also: nearly all actives have a fitted effect of over 55% in size; also: potency is read from the fitted curve at half-maximal effect)
# In short: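 Following 16 hrs of compound treatment at 37C, HepG2 cells with an ARE-controlled beta-lactamase gene were lysed with CellTiter-Glo. Luminescence was read after 30 min at room temperature.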
# [7] = qHTS assay for small molecule activators of the heat shock response signaling pathway - cell viability counter screen (AID 743209); also: nearly all actives have a fitted effect of over 50% in size; also: potency is read from the fitted curve at half-maximal effect
# In short: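 Readout: CellTiter-Glo luminescence, 30 min at room temperature. System: HSE-bla HeLa cells, 1500/well, plated overnight. Treatment: compounds in DMSO, 5 h at 37 C.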
# [8] = qHTS assay for small molecule activators of the heat shock response signaling pathway (AID 743210; active = well fitted activation curve with a large enough effect in the signal ratio in the repeat runs, with a control signal flat, not every such curve was filed as active; the % refers to the signal ratio;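 also: HeLa cells with beta-lactamase reporter driven by heat shock elements; series mostly up to about 63 µM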)
# In short: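 HeLa HSE-bla cells, overnight plating; cpd in DMSO 5 h, 37 C; LiveBLAzer B/G FRET substrate 2.5 h RT; fluorescence intensity read.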
# [9] = qHTS assay to identify small molecule agonists of the peroxisome proliferator-activated receptor delta (PPARd) signaling pathway - cell viability counter screen (AID 743211); also: nearly all actives have a fitted effect of over 55% in size
# In short: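 PPARd-bla HEK293H cells (3000/well) were pre-incubated 5 h at 37 C, then exposed to compound for 17 h at 37 C. After 2 h with LiveBLAzer substrate, CellTiter-Glo was added to the same wells; luminescence read after 30 min at room temperature.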
# [10] = molecular target: Peroxisome proliferator-activated receptor gamma (Homo sapiens) (UniProt P37231); assay: qHTS assay to identify small molecule antagonists of the peroxisome proliferator-activated receptor gamma (PPARg) signaling pathway (AID 743191; calls by dose curve; also: series mostly up to about 63 µM; nearly all actives have a fitted effect of over 30% in size)
# In short: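 Beta-lactamase reporter under UAS control in HEK293H PPARg-bla cells; compound treatment 17 h at 37C. Read-out: fluorescence intensity after 1 h room-temperature incubation with LiveBLAzer B/G FRET substrate.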
# Chain of Peroxisome proliferator-activated receptor gamma (Homo sapiens) (P37231 whole entry, looked up): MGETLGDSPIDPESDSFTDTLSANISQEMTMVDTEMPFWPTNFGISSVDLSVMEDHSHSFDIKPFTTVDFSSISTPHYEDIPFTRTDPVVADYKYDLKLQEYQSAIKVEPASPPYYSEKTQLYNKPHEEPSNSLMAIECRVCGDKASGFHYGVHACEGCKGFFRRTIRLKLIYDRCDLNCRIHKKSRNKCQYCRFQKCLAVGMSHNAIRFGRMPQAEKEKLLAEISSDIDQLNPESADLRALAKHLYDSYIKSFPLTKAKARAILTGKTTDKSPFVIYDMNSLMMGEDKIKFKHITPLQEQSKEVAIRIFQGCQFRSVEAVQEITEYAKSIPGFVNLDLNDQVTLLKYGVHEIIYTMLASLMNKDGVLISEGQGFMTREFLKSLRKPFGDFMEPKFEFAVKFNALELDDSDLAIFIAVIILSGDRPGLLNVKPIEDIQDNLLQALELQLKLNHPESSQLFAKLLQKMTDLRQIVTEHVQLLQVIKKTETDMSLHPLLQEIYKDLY
# Chain of Aryl hydrocarbon receptor (Homo sapiens) (P35869 whole entry, looked up): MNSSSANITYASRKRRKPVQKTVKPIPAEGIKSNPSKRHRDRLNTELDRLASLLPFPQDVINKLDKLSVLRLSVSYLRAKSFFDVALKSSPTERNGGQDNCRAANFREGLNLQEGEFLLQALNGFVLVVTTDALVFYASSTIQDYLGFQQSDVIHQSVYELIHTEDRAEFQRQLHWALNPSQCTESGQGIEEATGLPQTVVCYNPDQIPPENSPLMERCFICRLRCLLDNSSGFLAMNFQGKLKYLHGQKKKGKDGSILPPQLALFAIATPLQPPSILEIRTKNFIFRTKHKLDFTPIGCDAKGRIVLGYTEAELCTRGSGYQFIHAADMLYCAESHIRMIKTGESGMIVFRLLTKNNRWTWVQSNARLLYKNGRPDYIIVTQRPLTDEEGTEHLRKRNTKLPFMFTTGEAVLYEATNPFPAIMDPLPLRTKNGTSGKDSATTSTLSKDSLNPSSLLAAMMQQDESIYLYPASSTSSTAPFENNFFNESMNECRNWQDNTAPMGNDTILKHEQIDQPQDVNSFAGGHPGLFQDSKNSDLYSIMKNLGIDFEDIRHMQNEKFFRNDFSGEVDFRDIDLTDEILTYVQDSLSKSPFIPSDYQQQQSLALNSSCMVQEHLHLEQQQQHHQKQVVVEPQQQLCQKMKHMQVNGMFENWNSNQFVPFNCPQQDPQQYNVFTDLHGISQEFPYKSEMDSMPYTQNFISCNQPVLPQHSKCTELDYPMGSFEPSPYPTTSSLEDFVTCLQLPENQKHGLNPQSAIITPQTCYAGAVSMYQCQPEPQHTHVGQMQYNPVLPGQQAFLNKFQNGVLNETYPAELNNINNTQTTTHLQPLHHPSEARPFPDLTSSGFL
Structure (SMILES),Potency [1],Potency [2],outcome [3],Potency [4],Potency [5],Potency [6],Potency [7],Potency [8],Potency [9],Potency [10]
O=C(NC(Cc1cc(=O)[nH]c2ccccc12)C(=O)O)c1ccc(Cl)cc1 (stereo not drawn),inactive,inactive,inactive,inactive,inactive,inactive,inactive,inactive,inactive,
O=C(O)c1cc(Cl)cc(Cl)c1O,inactive,inactive,inactive,inactive,inactive,inactive,inactive,inactive,inactive,
Cc1cccc(C)c1NC(=O)c1cc(S(N)(=O)=O)c(Cl)cc1O,inactive,inactive,inactive,,inactive,inactive,inactive,inactive,inactive,inactive
COC1CCC=CO1 (stereo not drawn),inactive,inactive,inactive,inactive,inactive,inactive,inactive,inactive,inactive,
CC1CCc2nccnc21 (stereo not drawn),inactive,inactive,inactive,inactive,inactive,inactive,inactive,inactive,inactive,
C=CC(=O)O,inactive,inactive,inactive,inactive,,inactive,inactive,,inactive,inactive
CC(=O)C(C)=O,inactive,inactive,inactive,inactive,inactive,inactive,inactive,inactive,inactive,
O=c1[nH]c2cc(C(F)(F)F)c(N3CCOCC3)cc2n(CP(=O)(O)O)c1=O,inactive,inactive,inactive,inactive,inactive,inactive,inactive,inactive,inactive,
COc1cc(NS(=O)(=O)c2ccc(N)cc2)nc(C)n1,inactive,inactive,inactive,inactive,inactive,inactive,inactive,inactive,,
CCCCCCCC/C=C\CCCCCCCC(=O)OCCO,inactive,inactive,inactive,inactive,,inactive,64.9 µM (active),,inactive,inactive
CCN(CC)c1ccc(C(=C2C=CC(=[N+](CC)CC)C=C2)c2ccc(S(=O)(=O)O)cc2S(=O)(=O)[O-])cc1,inactive,19.3 µM (active),inactive,,inactive,,,inactive,,inactive
O=C(O)CCS,inactive,inactive,inactive,inactive,inactive,inactive,,inactive,inactive,
C=CCOC(=O)COCCC(C)C,inactive,inactive,inactive,inactive,inactive,inactive,inactive,inactive,inactive,
COc1ccc(CCN(C)CCCN2CCc3cc(OC)c(OC)cc3CC2=O)cc1OC,inactive,inactive,inactive,inactive,inactive,inactive,inactive,,inactive,
O=C(O)CCC(=O)OC[C@@H](NC(=O)C(Cl)Cl)[C@H](O)c1ccc([N+](=O)[O-])cc1,inactive,inactive,inactive,inactive,inactive,inactive,inactive,,inactive,
Cc1c(C2(c3cc(Br)c(O)c(Br)c3C)OS(=O)(=O)c3ccccc32)cc(Br)c(O)c1Br,inactive,10.5 µM (active),inactive,inactive,,,inactive,inactive,,inactive
CC(=O)OCC(C)C,inactive,inactive,inactive,inactive,inactive,inactive,inactive,inactive,inactive,
O=C(c1ccccc1)c1ccc(O)cc1,inactive,inactive,inactive,inactive,,inactive,inactive,inactive,inactive,inactive
CNCc1ccc(NC(=O)c2c[nH]c3c2C(=O)CCC3)cc1,1.54 µM (active),inactive,inactive,,,inactive,inactive,inactive,inactive,inactive
Cc1ccc(Cl)cc1N,inactive,inactive,inactive,,inactive,inactive,inactive,inactive,inactive,inactive

Structure (SMILES),Potency [1],Potency [2],outcome [3],Potency [4],Potency [5],Potency [6],Potency [7],Potency [8],Potency [9],Potency [10]
O=CNNC=O,inactive,inactive,inactive,inactive,inactive,inactive,,,inactive,
CC(C)C1CCC(C(=O)N[C@H](Cc2ccccc2)C(=O)O)CC1 (stereo partly drawn),inactive,inactive,inactive,inactive,inactive,inactive,inactive,inactive,inactive,
O=C(O)c1ccc(O)cc1O,inactive,inactive,inactive,inactive,inactive,inactive,inactive,inactive,inactive,
O=C(O)CCC(=O)c1ccc(-c2ccccc2)cc1,inactive,inactive,inactive,inactive,inactive,inactive,,inactive,inactive,
CCCCC[C@H](O)/C=C/[C@H]1[C@H](O)CC(=O)[C@@H]1C/C=C\CCCC(=O)O,inactive,inactive,inactive,,,inactive,inactive,inactive,inactive,inactive
CC(C)C(O)C(C)(C)CO (stereo not drawn),inactive,inactive,inactive,inactive,inactive,inactive,inactive,inactive,inactive,
CC(C)c1ccc(C(=O)N=C(N)N)cc1S(C)(=O)=O,inactive,inactive,inactive,inactive,inactive,inactive,inactive,inactive,inactive,
COC(=O)CC(C(C)=O)C(=O)OC (stereo not drawn),inactive,inactive,inactive,inactive,,inactive,inactive,inactive,inactive,
CCN(Cc1cccc(S(=O)(=O)O)c1)c1ccc(C(=C2C=CC(=[N+](CC)Cc3cccc(S(=O)(=O)O)c3)C=C2)c2ccc(O)cc2S(=O)(=O)[O-])cc1,inactive,16.6 µM (active),inactive,inactive,inactive,,,inactive,,
CCN(Cc1cccc(S(=O)(=O)O)c1)c1ccc(C(=C2C=CC(=[N+](CC)Cc3cccc(S(=O)(=O)O)c3)C=C2)c2ccccc2S(=O)(=O)[O-])cc1,inactive,27.4 µM (active),inactive,inactive,inactive,,,inactive,,
CC[C@H]1OC(=O)[C@H](C)[C@@H](O[C@H]2C[C@@](C)(OC)[C@@H](O)[C@H](C)O2)[C@H](C)[C@@H](O[C@@H]2O[C@H](C)C[C@H](N(C)C)[C@H]2O)[C@](C)(O)C[C@@H](C)C(=O)[C@H](C)[C@@H](O)[C@]1(C)O,inactive,inactive,inactive,,inactive,,,inactive,inactive,
CCCCCCC(CO)CCCC (stereo not drawn),inactive,inactive,inactive,,inactive,,inactive,inactive,inactive,
Cc1cccc2sc(N)nc12,27.6 µM (active),inactive,inactive,inactive,,inactive,,inactive,inactive,
O=C1NC(=O)c2cccc3cccc1c23,21.7 µM (active),inactive,inactive,inactive,,inactive,inactive,inactive,inactive,
CC1C(C)(C)C2=C(C(=O)CCC2)C1(C)C (stereo not drawn),inactive,inactive,inactive,inactive,,inactive,inactive,inactive,inactive,
CNc1c2c(nn1C)CCCC2,inactive,inactive,inactive,inactive,inactive,,inactive,inactive,inactive,
CC(C)CC(O)CC(C)C,inactive,inactive,inactive,inactive,,inactive,inactive,inactive,inactive,
COc1ccc(-n2nc(C(F)F)cc2-c2ccc(S(C)=O)cc2)cc1 (stereo not drawn),inactive,inactive,inactive,,inactive,inactive,inactive,,,
Cc1ccc(N(CC2=NCCN2)c2cccc(O)c2)cc1,inactive,inactive,inactive,inactive,,inactive,inactive,inactive,,
ClC1=C(Cl)C1(Cl)Cl,inactive,inactive,inactive,inactive,,inactive,inactive,inactive,inactive,

Structure (SMILES),Potency [1],Potency [2],outcome [3],Potency [4],Potency [5],Potency [6],Potency [7],Potency [8],Potency [9],Potency [10]
[Cl][Nd]([Cl])[Cl],inactive,inactive,inactive,inactive,,inactive,inactive,inactive,inactive,
NC(=O)CCCCC(N)=O,inactive,inactive,inactive,inactive,,inactive,inactive,inactive,inactive,
COc1ccc(-c2cc(C(F)F)nn2-c2ccc(S(N)(=O)=O)cc2)cc1F,inactive,inactive,inactive,inactive,,inactive,inactive,inactive,inactive,
COc1cc(OC)c2ccc(=O)oc2c1,inactive,inactive,inactive,inactive,,inactive,inactive,inactive,inactive,
COc1ccc(C2C(=O)c3ccccc3C2=O)cc1,inactive,inactive,inactive,,inactive,,inactive,inactive,inactive,
CS(=O)(=O)c1ccc([C@@H](C[C@H]2CCC(=O)C2)C(=O)Nc2cnccn2)cc1Cl,inactive,inactive,inactive,inactive,,inactive,inactive,,,
CC(=O)OCC(=O)[C@@]1(OC(C)=O)[C@@H](C)C[C@H]2[C@@H]3C[C@H](F)C4=CC(=O)C=C[C@]4(C)[C@@]3(F)[C@@H](O)C[C@@]21C,inactive,inactive,inactive,,inactive,inactive,inactive,inactive,inactive,
O=C(Oc1ccccc1)c1ccc2ccccc2c1O,inactive,inactive,inactive,,inactive,inactive,inactive,inactive,inactive,
NC(=O)c1ccccc1[N+](=O)[O-],inactive,inactive,inactive,inactive,,inactive,inactive,inactive,inactive,
CCCCCCCCCCCCCCCC(=O)OCC,inactive,inactive,inactive,inactive,,inactive,inactive,inactive,inactive,
CCCCCCCCCCCCCOS(=O)(=O)O,inactive,inactive,inactive,inactive,,61.1 µM (active),inactive,,,
O=P(O)(O)Oc1ccccc1,inactive,inactive,inactive,inactive,,inactive,inactive,inactive,inactive,
CC(C)COC(=O)c1ccc(O)cc1,inactive,inactive,inactive,inactive,,inactive,inactive,inactive,inactive,
Cc1c[nH]c2ccccc12,inactive,inactive,inactive,inactive,,inactive,inactive,inactive,inactive,
COC(C)(C)OC,inactive,inactive,inactive,,inactive,inactive,,inactive,inactive,
O=C(O)/C=C/c1ccc(O)c(O)c1,inactive,inactive,inactive,inactive,,inactive,inactive,inactive,inactive,
CC[C@H]1OC(=O)[C@H](C)[C@@H](O[C@H]2C[C@@](C)(OC)[C@@H](O)[C@H](C)O2)[C@H](C)[C@@H](O[C@@H]2O[C@H](C)C[C@H](N(C)C)[C@H]2O)[C@](C)(O)C[C@@H](C)CN(C)[C@H](C)[C@@H](O)[C@]1(C)O,inactive,inactive,inactive,,,inactive,inactive,inactive,,
c1ccc(CNc2ncnc3c2ncn3C2CCCCO2)cc1 (stereo not drawn),8.63 µM (active),inactive,inactive,,,inactive,inactive,inactive,inactive,
C[C@@H]1C[C@H]2[C@@H]3CCC4=CC(=O)C=C[C@]4(C)[C@@]3(F)[C@@H](O)C[C@]2(C)[C@@]1(O)C(=O)COP(=O)(O)O,inactive,inactive,inactive,,inactive,inactive,inactive,inactive,inactive,
